MITF primary – MITF inhibitors, primary screen, biochemical, AlphaScreen, human. Microphthalmia-associated transcription factor (Homo sapiens), O75030. AlphaScreen MITF homodimerization, bead proximity signal. inhibition, % at 2.6 µM. 0.91% of 650,000 active. AID 1259374, 2018; in the data active = inhibition above about 50%
GPR151 activ – activators of human GPR151, primary screen, cell-based, PathHunter beta-arrestin, luminescence. G-protein coupled receptor 151 (Homo sapiens), Q8TDV0. PathHunter beta-arrestin GPR151 cells. activation, % at 11.2 µM. 1% of 650,000 active. AID 1508602, 2020; in the data active = activation above about 4.9%
Target sequence (Q8TDV0 whole entry, looked up): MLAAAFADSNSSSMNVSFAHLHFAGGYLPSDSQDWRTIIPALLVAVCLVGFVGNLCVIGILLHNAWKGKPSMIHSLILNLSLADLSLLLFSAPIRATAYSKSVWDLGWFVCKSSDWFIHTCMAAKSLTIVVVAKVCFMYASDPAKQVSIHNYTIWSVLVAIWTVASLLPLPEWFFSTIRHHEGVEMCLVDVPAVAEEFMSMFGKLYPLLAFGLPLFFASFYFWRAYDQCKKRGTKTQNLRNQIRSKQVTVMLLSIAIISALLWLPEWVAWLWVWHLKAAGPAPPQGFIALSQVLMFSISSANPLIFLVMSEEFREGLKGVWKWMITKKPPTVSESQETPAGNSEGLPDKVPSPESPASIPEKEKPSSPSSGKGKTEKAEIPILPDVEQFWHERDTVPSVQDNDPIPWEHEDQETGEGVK
FBW7 act – FBW7 E3 ligase activators, primary screen, biochemical, AlphaScreen, human | AlphaScreen FBW7–phospho-cyclin E peptide binding, activator screen | AID 1259310, 2017 | F-box/WD repeat-containing protein 7 (Homo sapiens), Q969H0 | 0.13% of 650,000 active | normalized activity (activation), % at 26.1 µM; in the data active = normalized activity above about 1.9%;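 also: purified mutant Fbw7 with reduced substrate affinity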
TEAD-YAP block – TEAD-YAP interaction inhibition, primary screen, TEAD-YAP interaction inhibitor project, luminescence, HEK-TIYL cells. inhibition, % at 9.12 µM. 1.4% of 640,000 active. TEAD-Gal4/YAP UAS-luciferase luminescence; in the data active = inhibition above about 32%
A number is an active result; n = inactive. Only some compounds are listed: those with a hit (about 3.5% of all), similar ones and a draw of the others.

SMILES | MITF primary | GPR151 activ | FBW7 act | TEAD-YAP block
O=C(NC1CC1)C1CCN(c2ccc(-c3ccccc3)nn2)CC1 | n | n | n | n
Cc1cc(-c2cnc(N3CCCC3)nc2C2CCCN(C(=O)c3ccccc3F)C2)on1 (stereo unspecified) | n | n | n | n
CC(=O)n1cc(/C=C2/N=C(c3ccccc3)OC2=O)c2ccccc21 | n | n | n | n
CNCCCOc1c(C)cc(Cl)cc1Br | n | n | n | n
Cc1ccc(N2C(N)=C(C#N)C(c3ccc4c(c3)OCO4)C3=C2CC(C)(C)CC3=O)cc1 (stereo unspecified) | n | n | n | 42
COCCNC(=O)/C(C#N)=C/c1c(Oc2cc(C)cc(C)c2)nc2c(C)cccn2c1=O | n | n | n | n
O=C(c1cc(F)c(F)cc1F)N1CCN2C(=O)[C@@H]3CCCN3C(=O)[C@H]2C1 | n | n | n | n
O=C1NC(=O)/C(=C\c2cccc(OCc3ccccc3F)c2)N1 | n | n | n | n
CCOCCCNC1CCN(c2nc(C)c3cc(C)ccc3n2)CC1 | n | n | n | 49
CCOc1ccc(-n2c(=S)sc3c(=O)[nH]c(SCc4cc(C(C)=O)ccc4OC)nc32)cc1 | n | n | n | n
CCC(C)NC(=O)CCc1c(C)nc2cc(-c3cccc(F)c3)nn2c1C (stereo unspecified) | n | n | n | n
Cc1ccccc1OCC(=O)Nc1ncc(Cc2ccc(Br)cc2)s1 | n | n | n | 55
Cc1ccc(-n2cc(-c3ccccc3)c3c(N(C)C4CCCCC4)ncnc32)cc1 | n | n | n | n
CCOC(=O)c1c(C)c(C(=O)NCCCOC)c(C)n1C | n | n | n | n
O=C(COC(=O)Cc1ccc(Cl)cc1)NNC(=O)c1ccc(Br)cc1 | n | n | n | n
CCOc1cccc(C2C(C(=O)OCCSCC)=C(C)NC3=C2C(=O)C(C(=O)OC)C(C)C3)c1 (stereo unspecified) | n | n | 1.9 | n
CC(=O)Nc1ccc(Nc2nc(Nc3ccc(N4CCOCC4)cc3)nc3c2ncn3C(C)C)cc1 | n | n | n | n
Cc1cnccc1NC(=O)c1cccs1 | n | n | n | n
c1ccc(CC2CCN(Cc3ccccn3)CC2)cc1 | n | n | n | n
CN(c1ncnc(N)c1[N+](=O)[O-])C1CCS(=O)(=O)C1 (stereo unspecified) | n | n | n | n
COc1cccc2sc(Nc3nc(-c4ccncc4)cs3)nc12 | n | n | n | 45
CCCCN1C(C)=CC(=C2C(=O)c3ccccc3C2=O)C=C1C | n | n | n | 56
CCn1c(SCC(=O)OC(C)(C)C)nnc1-c1ccccc1OC | n | n | n | n
COc1cc(C=O)ccc1OCc1cccc(C(=O)O)c1 | n | n | n | 71
NC(=O)C(Cc1ccccc1)NC(=O)c1ccc(Cl)c(Cl)c1 (stereo unspecified) | n | n | n | n
SMILES | MITF primary | GPR151 activ | FBW7 act | TEAD-YAP block
O=C1CCC(CCNCCOc2ccccc2)N1Cc1cccs1 (stereo unspecified) | n | n | n | n
CCOc1ccc(Nc2nc(-c3c(C)nc4ccccn34)cs2)cc1 | n | n | n | 70
O=[N+]([O-])c1ccc(O)c(C=NCC2CCCO2)c1 (stereo unspecified) | n | n | n | n
Cc1ccc(C(=O)Nc2nc3c(s2)CCC3C(=O)N2CCN(c3ccccc3)CC2)cc1 (stereo unspecified) | n | n | n | n
CC1CCc2c(sc3nc(C4CC4)nc(SCC(N)=O)c23)C1 (stereo unspecified) | n | n | n | n
CCCOc1ccc(C(=O)Nc2ccc(C(=O)Nc3cccc4ccccc34)cc2)cc1 | n | n | n | n
O=C(NCC1CCCN(Cc2cccn2-c2ccccn2)C1)c1n[nH]c2ccccc12 (stereo unspecified) | n | n | n | 70
Cc1csc(C(=O)O)c1NC(=O)c1ccc(F)cc1 | n | n | n | n
O=[N+]([O-])c1nn(-c2ccc(Cl)cc2)n(O)c1=Nc1ccccc1 | n | n | n | 62
O=C(COc1cccc2ccc(N3CCOCC3)nc12)Nc1cccc(F)c1 | n | n | n | 34
CCNc1nc(NCC)n2c(SCC(=O)Nc3cc(=O)n(C)c(=O)n3C)nnc2n1 | 73 | n | n | n
COc1cccc2sc(N(C)c3ccccc3)nc12 | n | n | n | 47
COC(=O)c1ccc(Nc2cc(C)nc3ccc(Cl)cc23)cc1 | n | n | n | 49
COc1cc2nc(Oc3ccccc3)nc(NCc3cccc(C(F)(F)F)c3)c2cc1OC | n | n | n | 47
Cc1ccc(NC(=O)Cn2cc(C=O)c3ccccc32)c(Cl)c1 | n | n | n | n
COC(=O)CN(c1ccc(I)cc1)S(=O)(=O)c1ccccc1 | n | n | n | n
CC(C)NCC(O)COc1ccccc1 (stereo unspecified) | n | n | n | n
CC(=O)c1cccc(S(=O)(=O)NCc2ccco2)c1 | n | n | n | n
Cc1nc2sccn2c1C(=O)Nc1cccc(OC(F)(F)F)c1 | n | n | 1.9 | n
CCOc1ccc(N/C=C/C(=O)c2ccc(OC)cc2)c([N+](=O)[O-])c1 | n | n | n | 43.4
COc1ccc(O)c(C(=O)CC(=O)c2ccc(F)cc2)c1 | n | n | n | 51
O=C(CSc1nc2ccsc2c(=O)n1NC(=O)c1cccc(Br)c1)c1ccccc1 | n | n | n | n
COc1cc(/C=C2\SC(=Nc3ccccc3)N(c3ccccc3)C2=O)ccc1OCc1c(F)cccc1Cl | n | n | n | n
Oc1c(C(c2ccccn2)N2CCN(c3ccc(F)cc3)CC2)cc(Cl)c2cccnc12 (stereo unspecified) | n | n | n | n
Oc1cccc2ccc(/C=C/c3ccc4c(c3)OCCO4)nc12 | n | n | n | 92
SMILES | MITF primary | GPR151 activ | FBW7 act | TEAD-YAP block
Cc1cc(C(=O)COC(=O)c2ccccc2O)c(C)n1Cc1cccs1 | n | n | n | 88.8
COc1ccccc1NCC(O)Cn1ccc2ccccc21 (stereo unspecified) | 69 | n | n | n
CCCCC(=O)Nc1c2c(nc3c1CCC3)CCCC2 | n | n | n | n
Cc1c(N)cccc1-c1nc2ccccc2s1 | n | n | n | 35
CCC(=O)Nc1cc(C2CC2)nn1-c1nc(-c2ccccc2)cc(=O)[nH]1 | n | n | 2.2 | n
COc1cc(Nc2nc(-c3c(C)noc3C)nc3c2ncn3Cc2ccc(C(F)(F)F)cc2)cc(OC)c1OC | n | n | n | 52
CN(c1ncnc(N)c1[N+](=O)[O-])C1CCCCC1 | n | n | n | 54
O=C(NC(c1ccccc1)c1ccc2cccnc2c1O)c1ccccc1 (stereo unspecified) | n | n | n | n
C#CCOc1cc(Br)c(C=O)cc1OCC | n | n | n | n
CC1CCCCN1C(=O)c1nn2c(C(F)(F)F)cc(-c3cccs3)nc2c1Br (stereo unspecified) | n | n | n | n
O=[N+]([O-])c1cc(/C=N\Nc2nccs2)ccc1O | 95 | n | n | n
COc1cn(-c2ccc(F)cc2)nc1C(=O)Nc1ccccc1SC | n | n | n | 32.4
